Source: the supplement of paper PMC6555819

Legend:
Experiment in all cases: PBM binding z-score (relative to random genomic background probes); higher = stronger binding; sequences stand for … in GC…GCGATTGACAGCGTAGAATGAAGG
[1] = system: RARb homodimer (NR concentration 270 nM)
Summary of the method: (§1)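 Probes were double-stranded and carried 34-nt variable regions with direct-repeat seeds, single-nucleotide variants, half-site ablations and random human genomic background sequences, printed on custom Agilent 4×180K protein-binding microarrays. Arrays were incubated 1 h with ligand-free nuclear receptor dimers in PBS pH 7.4, 2% milk, 0.02% Triton X-100, 1 mM DTT, 0.2 mg/mL BSA and 0.4 mg/ml salmon testes DNA. Antibodies against each partner (one per run) detected binding, and scanned fluorescence was regression-normalized. Binding z-scores use the random background probes as reference.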

[2] = system: RARg:RXRa (NR concentration 270 nM, RXRa partner concentration 90 nM)
Summary of the method: as §1

[3] = system: RARg homodimer (NR concentration 270 nM)
Summary of the method: as §1

[4] = system: RXRa DBDmut IVT, anti-RXR (DBD mutation: RXRa K156A/R161A, NR concentration 90 nM)
Summary of the method: as §1

[5] = system: RXRa homodimer (NR concentration 180 nM)
Summary of the method: as §1

[6] = system: THRa:RXRa (NR concentration 90 nM, RXRa partner concentration 90 nM)
Summary of the method: as §1

[7] = system: THRa homodimer (NR concentration 90 nM)
Summary of the method: as §1

[8] = system: VDR homodimer (NR concentration 270 nM)
Summary of the method: as §1

| Sequence | PBM binding z-score [1] | PBM binding z-score [2] | PBM binding z-score [3] | PBM binding z-score [4] | PBM binding z-score [5] | PBM binding z-score [6] | PBM binding z-score [7] | PBM binding z-score [8] |
| --- | --- | --- | --- | --- | --- | --- | --- | --- |
| ATAGACAGGTGAGTGAAGGTAACTCAGCTGGACG | 0.264 | 0.515 | 0.582 | -0.459 | 0.665 | 1.68 | -0.333 | -0.359 |
| TCATATAGGTAAAGGTGAAAGGCGAACGATATGA | 1.51 | 1.67 | 1.39 | 0.748 | 2.24 | 1.7 | -0.314 | -0.263 |
| CGTCCAAGGTCATAGAAGGTCAGTGAAGACAGAT | 5.56 | 6.7 | 7.06 | 4.03 | 6.78 | 5.07 | 2.62 | 4 |
| AGTCAAAGTTCATCTAGGTAACTTAAGATATGCT | 3.54 | 5.3 | 5.5 | 4.71 | 4.34 | 3.05 | 0.221 | 5.32 |
| TGAATGAGGTTAAAGAACAGGGAACGTGGCGTCG | 0.64 | 1.86 | 1.5 | 1.33 | 2.68 | 2.03 | 0.34 | 0.66 |
| CTGAGTAGGTTATGGGGCATTCAGGCAACGGTGA | 0.905 | 0.544 | 0.679 | -0.017 | 0.713 | 0.647 | -0.0528 | -0.0687 |
| ATCTCTAGGTAAAAGTTCAGTGAGTCCCGAGGAT | 2.32 | 1.86 | 1.93 | 0.855 | 1.73 | 1.13 | 0.291 | 2.34 |
